The whole screen tested about 340,000 compounds, of which about 2,100 (0.62%) were called active.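 The calls were made as follows: active = first-screen hits whose inhibition reached a set limit at any dose in the follow-up dose series; inconclusive = inhibition above the set first-screen limit but never retested; inactive = the rest.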 Not all results are given here. Potency and affinity values are given separately.
biological target: Rac GTPase-activating protein 1 (Homo sapiens) (UniProt Q9H0H5); assay: blockers of MgcRacGAP-driven Rac1 GTP hydrolysis – biochemical, ADP Hunter fluorescence, primary and confirmatory, confirmation (AID 624330); details: MgcRacGAP-stimulated Rac1 GTP hydrolysis, at 30 µM, stronger effect = higher value, GST-tagged Rac1 F28L mutant substrate;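 also: fluorescence reports GDP produced by GAP-driven GTP hydrolysis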
Sequence (Q9H0H5 whole entry, looked up): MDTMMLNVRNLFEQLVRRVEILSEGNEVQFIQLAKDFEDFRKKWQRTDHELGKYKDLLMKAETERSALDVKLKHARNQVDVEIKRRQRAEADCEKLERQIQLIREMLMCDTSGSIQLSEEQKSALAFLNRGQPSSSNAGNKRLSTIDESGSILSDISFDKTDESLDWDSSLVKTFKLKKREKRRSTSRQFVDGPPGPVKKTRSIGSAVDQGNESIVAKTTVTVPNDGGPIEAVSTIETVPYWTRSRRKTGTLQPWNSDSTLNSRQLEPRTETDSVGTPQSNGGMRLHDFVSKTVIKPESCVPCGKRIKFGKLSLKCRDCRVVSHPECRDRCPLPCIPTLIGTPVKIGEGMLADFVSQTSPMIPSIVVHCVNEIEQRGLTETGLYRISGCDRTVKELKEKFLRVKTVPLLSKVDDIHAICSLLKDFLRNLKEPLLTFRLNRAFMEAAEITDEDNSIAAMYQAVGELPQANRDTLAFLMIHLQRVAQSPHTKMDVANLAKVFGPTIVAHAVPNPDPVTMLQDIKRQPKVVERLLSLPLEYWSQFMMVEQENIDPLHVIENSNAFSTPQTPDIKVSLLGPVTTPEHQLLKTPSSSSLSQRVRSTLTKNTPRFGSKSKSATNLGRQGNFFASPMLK

inhibition, inactive:
CNC(=S)N1CCc2sccc2C1C (configuration not stated) 9.43%
N#Cc1c2ccc(OCC(=O)NCc3ccco3)cc2n2ccccc12 8.65%
CCOC(=O)Cc1csc(NC(=O)/C=C/c2ccco2)n1 7.86%
Nc1c2ccccc2nc2ccccc12 12.6%
CN(C)c1nc2ccccc2c(N)c1-c1ccccc1 31%
CC1(C)CC(NC(=O)C2CCC(=O)N(Cc3ccccc3F)C2)CC(C)(C)C1 (configuration not stated) 6.51%
Cc1cc(C)c(S(=O)(=O)NC(C)C)c(C)c1-n1cnnn1 4.49%
Cc1cc(C)c(S(N)(=O)=O)c(C)c1-n1cnnn1 1.87%
COc1ccc(-c2nn(-c3ccccc3)cc2/C=N/NC(=S)NC(C)C)cc1OC 7.12%
CCOC(=O)C1CCN(C(=O)c2cc(S(=O)(=O)N3CCCCC3)ccc2C)CC1 -9.49%
CC(C)c1nc(SCC(=O)Nc2ccc(N3CCOCC3)cc2)c2ccccc2n1 9.39%
CN(C)c1ccc(NC(=O)CSc2nc(C3CC3)nc3ccccc23)cc1 -1.11%
COCCn1c(SCC(=O)c2ccc3c(c2)OCCO3)nnc1-c1ccco1 8.82%
O=C1NC(=O)N(c2ccccc2)C1=O 10%
O=C(O)COc1ccccc1/C=N/NC(=O)Cc1ccccc1 9.01%
CC(C)Cc1nc2sc3c(c2c(=O)n1N)CC(C)(C)OC3 -0.31%
Oc1ccc(C[C@H]2CNC(=S)N2CC2CCCN2C[C@H](Cc2ccc(O)cc2)N2C[C@H](Cc3ccccc3)N(CCc3ccccc3)C2=S)cc1 (some centres not stated) 10.5%
Cc1cc2c(cc1S(=O)(=O)N1CC(C)CC(C)C1)OCC(=O)N2 (configuration not stated) 1.63%
COc1cccc(/C=C/C(=O)OC(C)C(=O)Nc2c(C)n(C)n(-c3ccccc3)c2=O)c1 (configuration not stated) 1.46%
Cc1c(NC(=O)C(C)OC(=O)/C=C/c2ccccc2)c(=O)n(-c2ccccc2)n1C (configuration not stated) 2.8%
COc1cc(/C=C/C(=O)OCC(=O)Nc2c(C)n(C)n(-c3ccccc3)c2=O)cc(OC)c1OC -6.63%
COc1cc(/C=C/C(=O)OCC(=O)Nc2c(C)n(C)n(-c3ccccc3)c2=O)ccc1OCC#N 3.82%
CCCCCCn1c(CN2CCN(C)CC2)nc2c1c(=O)n(C)c(=O)n2C 0.38%
CCOC(=O)Cc1csc(NC(=O)CSc2nc(N)c3c(C)c(C)sc3n2)n1 -6.82%
O=C(CSc1nc2ccccc2o1)NCC1CCCO1 (configuration not stated) 5.06%
CCC(c1nnnn1Cc1ccc(OC)cc1)N1CCN(c2ccc(OC)cc2)CC1 (configuration not stated) 24.3%
Cc1cc2oc(=O)cc(CSc3nc(N)cc(N)n3)c2cc1C(C)C 11.9%
O=C1c2ccccc2[C@@H]2C[C@@H](O)[C@H](Nc3ccccc3)CCN12 8.38%
N#Cc1ccc(N[C@@H]2CCN3C(=O)c4ccccc4[C@@H]3C[C@H]2O)cc1 4.35%
CCC1CCCCN1Cc1ccc(OC)c(C)c1 (configuration not stated) 14.3%
Cc1ccc(S(=O)(=O)NCCS(=O)(=O)N2CCN(c3ccccc3)CC2)cc1 -3.13%
CC(C)(c1ccc(O)c([N+](=O)[O-])c1)c1ccc(O)c([N+](=O)[O-])c1 5%
N=C(N)SCc1ccc(O)c([N+](=O)[O-])c1 14.6%
CN(CC(=O)Nc1ccc2c(c1)CCC2)CC(=O)Nc1ccccc1Br 3.47%
Nc1ccc2c(c1)Cc1c(F)cccc1-2 19.7%
O=[N+]([O-])c1cc2c(cc1Br)-c1ccccc1C2 3.13%
CC(=O)Nc1cc2c(cc1Cl)-c1ccccc1C2 0.41%
Nc1ccc2c(c1)CCC2=O 1.82%
CC(=O)Nc1c(Cl)cc2c(c1Cl)Cc1cc(N)ccc1-2 2.49%
COc1cc(N)ccc1-c1cc2ccccc2oc1=O 3.42%
Nc1ccc2c(c1)Cc1cc(Cl)c(Cl)cc1-2 31.7%
COc1cc2c(cc1[N+](=O)[O-])-c1ccccc1C2 -0.68%
O=C(CCc1nc2ccccc2s1)NCc1ccccc1F 3.81%
CCSC1=N/C(=C\c2ccccc2)C(=O)N1 7.65%
C/C(=N/NC(=O)C1CC1(c1ccccc1)c1ccccc1)c1ccco1 (configuration not stated) 10.7%
COc1cc2cc(CN(Cc3cccnc3)C(=O)Nc3ccccc3)c(=O)[nH]c2cc1OC 13.6%
CCCCn1c(N)c(N(CCOC)C(=O)CCN2C(=O)C3CC=CCC3C2=O)c(=O)[nH]c1=O (configuration not stated) 9.87%
O=C(NCC(=O)N1CCCCCCC1)c1ccc(Cl)c(Cl)c1 16.3%
CC(=O)Nc1ccc2c(c1Br)Cc1ccccc1-2 2.11%
Nc1c(Cl)cc2c(c1Br)Cc1ccccc1-2 13.1%
O=C(CN1CCCC1)NC(c1ccccc1)c1ccccc1 23.8%
CC1Cc2ccccc2N1CC(=O)NC(c1ccccc1)c1ccccc1 (configuration not stated) -0.83%
COCCNC(=O)CN1CCN(C(c2ccccc2)c2ccccc2)CC1 25.6%
Cc1ccc(NC(=O)CN2CCN(Cc3ccccc3)CC2)cc1F 6.45%
O=C(CN1CCN(Cc2ccccc2)CC1)Nc1ccc(Cl)cc1 10.4%
O=C(CN1CCCCCC1)NC(c1ccccc1)c1ccccc1 25.4%
O=C(CN1CCN(C(c2ccccc2)c2ccccc2)CC1)NCc1ccccc1 4.24%
CC1CN(CC(=O)NC(C)c2ccccc2)CC(C)O1 (configuration not stated) 10.1%
CCN1CCN(C(=O)c2ccccc2Nc2ccc(SC(F)F)cc2)CC1 9.86%
CCCCCC(=O)Nc1cccc(S(=O)(=O)NC2=NCCC2)c1 6%
O=C(NCc1ccccn1)c1ccc(NS(=O)(=O)c2cccc(Cl)c2)cc1 2.91%
CC1CN(Cc2nc3c(c(=O)n(C)c(=O)n3C)n2CC(O)CO)CC(C)O1 (configuration not stated) 1.13%
